# Test results published in PubChem BioAssay (EPA / NIEHS).
# “And” between values parts separate entries of the source, which are not always exact repeats. Equal values may be shown once. Results filed as inconclusive are left out. The source made the active and inactive calls. How the source made its calls, unless noted: active means hit-call score of the fitted dose curve at least 0.9, where 1 is the maximum; inactive means score below 0.9.
# Assays:
# IYD (gene 389434) = assay: CCTE_GLTED_hIYD: CCTE's human Iodotyrosine Deiodinase (xIYD) Inhibition Assay, Great Lakes Toxicology and Ecology Division (GLTED) Lab (AID 2284317; active means hit-call score of the fitted dose curve at least 0.9, where 1 is the maximum;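 further: cell-free human IYD enzyme made in baculovirus insect cells; iodide freed from monoiodotyrosine measured by cerium arsenite color change at 420 nm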)
# Summary of the method: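 Iodide liberated from monoiodotyrosine by baculovirus-expressed human IYD over 3 h was determined colorimetrically (Sandell-Kolthoff, 420 nm) after Dowex separation; inhibition is loss of signal versus DMSO.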
# [1] = UKN4_HCS_LUHMES_cell_viability: Viability Assessment in the University of Konstanz (UKN) Leist Lab Neurite Outgrowth Assay in human LUHMES cells (UKN4) (AID 2284232)
# Summary of the method: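 Measured in replated, 2-day-differentiated LUHMES cells treated 24 h; stained 30 min with H-33342 and calcein-AM before high-content imaging.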
# [2] = UKN2_HCS_IMR90_cell_viability: Viability Assessment in the University of Konstanz (UKN) Leist Lab Neural Crest Cell Migration Assay in human induced IMR90 Pluripotent Stem Cells (UKN2) (AID 2284233);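 further: cells exposed to compound for 24 h after a 24 h migration phase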
# Summary of the method: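 Viability read as calcein-AM fluorescence by high-content imaging, Hoechst co-stain, 30 min. Human iPSC (IMR90) neural crest cells had migrated 24 h into stopper-defined gaps before 24 h chemical exposure. Fitted bidirectionally relative to DMSO.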
# [3] = CCTE_Mundy_HCI_hNP1_Pro_ResponderAvgInten: CCTE's Proliferation Assay in human neuroprogenitor cells, Mundy Lab (AID 2284224; active means hit-call score of the fitted dose curve at least 0.9, where 1 is the maximum;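 further: human neural progenitor cells hNP1 derived from WA09 embryonic stem cells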)
# Summary of the method: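 Proliferation read as average intensity of BrdU-positive cells, imaged at 26.25 h post-dosing: chemical exposure started after 40–44 h culture, BrdU during final 4 h, paraformaldehyde fixation. Positive-direction fit relative to DMSO.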
# [4] = STM_H9_NormalizedViability: Cytotoxicity Assessment at 120 hours in the Stemina devTOX quickPredict H9 human embryonic stem cell (hESC)-based Assay (AID 2283784; active means hit-call score of the fitted dose curve at least 0.9, where 1 is the maximum)
# Summary of the method: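 Here, H9 cells received test compound with daily medium renewal. Each plate included methotrexate references (1uM, 5 nM), 0.1% DMSO and media blanks; CellTiter-Fluor RFU was normalized to DMSO.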
# PGR (gene 5241) = PGR (gene 5241) (UniProt P06401); assay: TOX21_PR_LUC_Followup_Antagonist: Tox21 HEK293 Progesterone Receptor (PR) Antagonism Luciferase Follow-Up Assay (AID 2283938; active means hit-call score of the fitted dose curve at least 0.9, where 1 is the maximum;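 further: curve fitted upward as signal gain over DMSO baseline despite antagonist label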)
# Chain of PGR (gene 5241) (P06401 whole entry, looked up): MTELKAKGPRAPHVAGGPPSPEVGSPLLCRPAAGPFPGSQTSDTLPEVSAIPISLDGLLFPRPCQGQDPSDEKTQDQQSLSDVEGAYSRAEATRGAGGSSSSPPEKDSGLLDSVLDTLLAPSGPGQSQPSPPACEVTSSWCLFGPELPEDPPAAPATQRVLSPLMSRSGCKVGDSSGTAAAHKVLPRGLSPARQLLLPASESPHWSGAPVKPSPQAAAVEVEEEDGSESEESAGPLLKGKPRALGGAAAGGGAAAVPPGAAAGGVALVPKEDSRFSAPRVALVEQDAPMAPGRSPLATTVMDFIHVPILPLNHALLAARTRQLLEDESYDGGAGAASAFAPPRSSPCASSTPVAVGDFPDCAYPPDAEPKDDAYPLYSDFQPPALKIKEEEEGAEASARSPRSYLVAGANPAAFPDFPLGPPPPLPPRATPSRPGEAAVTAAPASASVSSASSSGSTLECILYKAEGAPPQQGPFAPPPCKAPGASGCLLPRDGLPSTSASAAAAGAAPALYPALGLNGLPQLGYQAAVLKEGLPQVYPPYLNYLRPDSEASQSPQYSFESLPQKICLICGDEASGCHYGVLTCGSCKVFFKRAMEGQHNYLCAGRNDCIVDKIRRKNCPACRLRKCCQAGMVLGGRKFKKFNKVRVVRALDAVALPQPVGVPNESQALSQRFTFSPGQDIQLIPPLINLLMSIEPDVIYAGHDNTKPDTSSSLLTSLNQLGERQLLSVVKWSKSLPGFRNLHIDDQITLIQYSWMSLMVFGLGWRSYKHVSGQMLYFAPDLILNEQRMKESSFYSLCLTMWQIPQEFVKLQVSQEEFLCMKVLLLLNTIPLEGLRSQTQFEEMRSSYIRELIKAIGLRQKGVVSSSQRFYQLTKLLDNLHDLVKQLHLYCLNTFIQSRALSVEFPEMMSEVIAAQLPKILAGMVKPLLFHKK
# Summary of the method: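 Luminescence from ONE-Glo reagent, measured after 30 min at room temperature, served as readout. Cells (HEK293 carrying PR-A-luc) had been treated 16 h at 37C with DMSO-dissolved compounds. Activity was fitted against DMSO controls.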
# [5] = target: human CYP2C9, CYP2C9 (gene 1559) (UniProt P11712); assay: NVS_ADME_hCYP2C9: NovaScreen (NVS) CYP450-related Enzyme Activity (ADME) Assay for human CYP2C9 (AID 2283108; active means hit-call score of the fitted dose curve at least 0.9, where 1 is the maximum)
# Chain of human CYP2C9, CYP2C9 (gene 1559) (P11712 whole entry, looked up): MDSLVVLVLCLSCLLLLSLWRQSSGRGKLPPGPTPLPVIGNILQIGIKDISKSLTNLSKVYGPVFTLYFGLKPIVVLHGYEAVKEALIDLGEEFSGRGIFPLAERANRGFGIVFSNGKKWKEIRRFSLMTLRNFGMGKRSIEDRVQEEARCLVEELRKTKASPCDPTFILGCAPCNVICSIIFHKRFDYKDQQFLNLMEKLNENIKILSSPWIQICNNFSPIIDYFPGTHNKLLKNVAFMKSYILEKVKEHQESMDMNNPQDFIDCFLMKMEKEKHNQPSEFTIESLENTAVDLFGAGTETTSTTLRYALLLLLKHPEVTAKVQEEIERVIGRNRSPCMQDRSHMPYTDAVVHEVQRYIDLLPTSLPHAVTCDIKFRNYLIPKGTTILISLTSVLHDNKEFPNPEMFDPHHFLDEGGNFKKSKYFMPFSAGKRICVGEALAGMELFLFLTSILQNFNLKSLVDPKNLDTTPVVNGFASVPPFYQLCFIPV
# Summary of the method: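 Recombinant human CYP2C9 expressed in SF9 cells, fluorogenic substrate, fluorescence read 0.75 h after dosing. Chemicals first run in duplicate at 10 uM, with actives followed in concentration series; loss of signal versus acetonitrile baseline.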
# DIO2 (gene 1734) = assay: CCTE_GLTED_hDIO2: CCTE's human Deiodinase 2 (DIO2) Inhibition Assay, Great Lakes Toxicology and Ecology Division (GLTED) Lab (AID 2284050; active means hit-call score of the fitted dose curve at least 0.9, where 1 is the maximum)
# Summary of the method: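 Triplicate cell-free incubations (3 h) of human DIO2 with chemical preceded colorimetric Sandell-Kolthoff quantitation of liberated iodide; DMSO served as negative control for curve fitting.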
# [6] = target: human Thromboxane A2 Receptor (TXA2), TBXA2R (gene 6915) (UniProt P21731); assay: NVS_GPCR_hTXA2: NovaScreen (NVS) G Protein-Coupled Receptor Assay for human Thromboxane A2 Receptor (TXA2) (AID 2283282; active means hit-call score of the fitted dose curve at least 0.9, where 1 is the maximum;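 further: actives reduce bound radioligand signal relative to DMSO baseline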)
# Chain of human Thromboxane A2 Receptor (TXA2), TBXA2R (gene 6915) (P21731 whole entry, looked up): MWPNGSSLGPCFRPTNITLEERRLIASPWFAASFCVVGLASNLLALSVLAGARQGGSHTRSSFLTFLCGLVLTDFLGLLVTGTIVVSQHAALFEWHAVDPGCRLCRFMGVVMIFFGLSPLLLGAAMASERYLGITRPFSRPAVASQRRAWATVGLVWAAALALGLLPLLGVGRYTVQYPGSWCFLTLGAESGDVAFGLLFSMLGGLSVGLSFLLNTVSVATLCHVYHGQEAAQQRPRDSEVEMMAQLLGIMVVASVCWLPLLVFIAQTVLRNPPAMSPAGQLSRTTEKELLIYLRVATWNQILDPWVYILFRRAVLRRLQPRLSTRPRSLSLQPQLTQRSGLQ
# Summary of the method: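 Filter scintillation counting of bound radioligand, human platelet protein, 1 h exposure. Single-concentration duplicates (25 uM) first, concentration-response follow-up for actives. Binding loss scored against DMSO baseline.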
# [7] = read-out: Monocyte Chemoattractant Protein-1 (MCP1), CCL2 (gene 6347); assay: BSK_IMphg_MCP1: BioMAP Diversity Plus: IMphg Assay for Monocyte Chemoattractant Protein-1 (MCP1) Biomarker Activity (AID 2284253); settings: primary human endothelial cells with macrophages
# Summary of the method: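 ELISA readout of MCP-1 at 24 hours in IMphg co-cultures of venular endothelial cells and macrophages, normalised to DMSO; parallel cultures stained with sulforhodamine B for overt cytotoxicity.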
# [8] = read-out: Macrophage Inflammatory Protein-1 Alpha (MIP1a), CCL3 (gene 6348); assay: BSK_IMphg_MIP1a: BioMAP Diversity Plus: IMphg Assay for Macrophage Inflammatory Protein-1 Alpha (MIP1a) Biomarker Activity (AID 2284255); settings: primary human endothelial cells with macrophages
# Summary of the method: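 MIP-1a protein levels were quantified by ELISA after 24 h treatment of human endothelial cell–macrophage co-cultures, compared with DMSO. Parallel cultures were fixed with TCA and stained with 0.1% SRB to gauge overt cytotoxicity.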
# CD69, CD69 (gene 969) = assay: BSK_IMphg_CD69: BioMAP Diversity Plus: IMphg Assay for CD69 Biomarker Activity (AID 2284257); settings: primary human endothelial cells with macrophages
# Summary of the method: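 Readout is ELISA for CD69 in primary human venular endothelial cell/macrophage co-culture, taken at 24 h post-dosing. SRB staining of parallel cultures gauged overt cytotoxicity; signal increase versus DMSO defined activity.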
# [9] = read-out: Eotaxin 3, CCL26 (gene 10344); assay: BSK_BF4T_Eotaxin3: BioMAP Diversity Plus: BF4T Assay for Eotaxin 3 Biomarker Activity (AID 2284258); settings: primary human bronchial epithelial cells with fibroblasts
# Summary of the method: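 ELISA measurement of Eotaxin-3 after 24 h chemical exposure in a bronchial epithelial/dermal fibroblast co-culture, with DMSO as baseline. Parallel SRB staining (0.1% SRB after 10% TCA fixation, 560 nm) flagged overt cytotoxicity.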
# [10] = read-out: Monocyte Chemoattractant Protein-1 (MCP1), CCL2 (gene 6347); assay: BSK_BF4T_MCP1: BioMAP Diversity Plus: BF4T Assay for Monocyte Chemoattractant Protein-1 (MCP1) Biomarker Activity (AID 2284259); settings: primary human bronchial epithelial cells with fibroblasts
# Summary of the method: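 MCP-1 ELISA readout taken 24 h after dosing in the BF4T system (bronchial epithelial cells plus dermal fibroblasts). Parallel SRB total-protein staining flagged cytotoxicity; DMSO served as baseline, positive fitting direction.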
# [11] = read-out: Intercellular Adhesion Molecule 1 (ICAM1), ICAM1 (gene 3383); assay: BSK_BF4T_ICAM1: BioMAP Diversity Plus: BF4T Assay for Intercellular Adhesion Molecule 1 (ICAM1) Biomarker Activity (AID 2284260); settings: primary human bronchial epithelial cells with fibroblasts
# Summary of the method: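 ICAM-1 levels measured by ELISA after 24 h chemical treatment of bronchial epithelial cell/dermal fibroblast co-cultures, read against DMSO baseline. Overt cytotoxicity checked in parallel cultures by sulforhodamine B staining.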
# CD90, THY1 (gene 7070) = assay: BSK_BF4T_CD90: BioMAP Diversity Plus: BF4T Assay for CD90 Biomarker Activity (AID 2284262); settings: primary human bronchial epithelial cells with fibroblasts
# Summary of the method: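 CD90 levels by ELISA after 24 h treatment of human bronchial epithelial cell/dermal fibroblast cultures, analysed versus DMSO. Overt cytotoxicity checked in parallel cultures by sulforhodamine B staining.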
# [12] = read-out: Interleukin-1 alpha (IL1a), IL1A (gene 3552); assay: BSK_BF4T_IL1a: BioMAP Diversity Plus: BF4T Assay for Interleukin-1 alpha (IL1a) Biomarker Activity (AID 2284264); settings: primary human bronchial epithelial cells with fibroblasts
# Summary of the method: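 ELISA read-out of IL-1α from bronchial epithelial cell/dermal fibroblast co-cultures 24 h after compound addition. Increases scored against DMSO negative control. Cytotoxicity monitored by sulforhodamine B staining of parallel cultures.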
# KRT18 (gene 3875) = assay: BSK_BF4T_Keratin818: BioMAP Diversity Plus: BF4T Assay for Keratin 818 Biomarker Activity (AID 2284266); settings: primary human bronchial epithelial cells with fibroblasts
# Summary of the method: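 Keratin 8/18 levels quantified by ELISA after 24 h chemical treatment of bronchial epithelial cell/dermal fibroblast co-cultures, fitted in positive direction relative to DMSO. Parallel SRB staining tracks overt cytotoxicity.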
# [13] = read-out: Matrix Metallopeptidase 1 (MMP1), MMP1 (gene 4312); assay: BSK_BF4T_MMP1: BioMAP Diversity Plus: BF4T Assay for Matrix Metallopeptidase 1 (MMP1) Biomarker Activity (AID 2284270); settings: primary human bronchial epithelial cells with fibroblasts
# Summary of the method: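 MMP-1 quantified by ELISA in primary human bronchial epithelial/dermal fibroblast co-cultures, 24 hours post-dosing, with DMSO as baseline; parallel sulforhodamine B staining (560 nm) tracks overt cytotoxicity.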
# [14] = read-out: Matrix Metallopeptidase 3 (MMP3), MMP3 (gene 4314); assay: BSK_BF4T_MMP3: BioMAP Diversity Plus: BF4T Assay for Matrix Metallopeptidase 3 (MMP3) Biomarker Activity (AID 2284271); settings: primary human bronchial epithelial cells with fibroblasts
# Summary of the method: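 MMP-3 level read by ELISA after 24 h chemical exposure of bronchial epithelial cell/dermal fibroblast co-cultures, fitted upward relative to DMSO. Parallel cultures stained with 0.1% SRB after TCA fixation gauge overt cytotoxicity.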
smiles,measurement,setting,value
Cc1cc2nc3c(=O)[nH]c(=O)nc-3n(C[C@H](O)[C@H](O)[C@H](O)CO)c2cc1C,AC50,IYD (gene 389434),94.2 µM (active)
Oc1cccc2ccccc12,outcome,[1],inactive
same,outcome,[2],inactive
NC(N)=Nc1nc(CSCCC(N)=NS(N)(=O)=O)cs1,outcome,[3],inactive
CN(C)Cc1cc(C(C)(C)C)c(O)c(C(C)(C)C)c1,outcome,[4],inactive
c1cc[c]([Bi]([c]2ccccc2)[c]2ccccc2)cc1,outcome,PGR (gene 5241),inactive
Sc1nc2ccccc2s1,AC50,[5],1.9 µM (active)
same,outcome,DIO2 (gene 1734),inactive
CCCCCCCCCC/C=C/C1CC(=O)OC1=O (stereo not given),outcome,[6],inactive
OC(C(F)(F)F)(C(F)(F)F)C(O)(C(F)(F)F)C(F)(F)F,AC50,[7],22.4 µM (active) and 22.6 µM (active)
same,AC50,[8],7.09 µM (active) and 53.2 µM (active)
same,AC50,"CD69, CD69 (gene 969)",18.7 µM (active) and 24.2 µM (active)
same,AC50,[9],15.7 µM (active) and 8.93 µM (active)
same,outcome,[10],inactive
same,outcome,[11],inactive
same,outcome,"CD90, THY1 (gene 7070)",inactive
same,outcome,[12],inactive
same,outcome,KRT18 (gene 3875),inactive
same,outcome,[13],inactive
same,outcome,[14],inactive
